# Screens as filed in PubChem BioAssay.
# Only some compounds are listed: those with a hit (about 9.4% of all), similar ones and a draw of the others.
# HTT cytoprotect: qHTS Multiplex Assay to Identify Dual Action Probes in a Cell Model of Huntington: Cytoprotection (ATP) | PC12 HTT-Q103 induced, cytoprotection, ATP luminescence, 40 h | 0.14% of 230,000 active | Potency, µM (series often up to 56.4 µM), without a hit: cytoprotection (ATP increase), hits mostly activators | AID 1471, 2008; also: potency is read from the fitted curve at half-maximal effect; % of control where 0% means no effect; nearly all actives have a fitted effect of over 45% in size
#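 Quantitative HTS on tebufenozide-induced (100 nM) PC12 cells expressing HTTQ103 exon 1–GFP; compounds tested as a concentration series; survival measured via cellular ATP.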
# HttQ103 aggreg: qHTS Multiplex Assay to Identify Dual Action Probes in a Cell Model of Huntington: Aggregate Formation (GFP); 1.1% of 220,000 active; AID 1688, 2009; PC12 HttQ103-GFP aggregates, Acumen cytometry, 40 h; Potency, µM (series often up to 46.1 µM), inactives show at the top dose activity change, negative = inhibition, hits mostly inhibitors; also: potency is read from the fitted curve at half-maximal effect; % is scaled to controls: 0 for no effect and ±100 for the full control effect; nearly all actives have a fitted effect of over 60% in size
#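 Multiplexed with ATP-based cell death, this channel scores GFP aggregates in PC12 cells expressing inducible HTTex1-Q103-GFP. Induction used 100 nM tebufenozide; compounds were tested in concentration series.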
# ALDH1A1 block: qHTS Assay for Inhibitors of Aldehyde Dehydrogenase 1 (ALDH1A1); Aldehyde dehydrogenase 1A1 (Homo sapiens), P00352; Purified ALDH1A1, NADH fluorescence, propionaldehyde substrate; Potency, µM (highest dose often 75.3 µM), for the others: at the highest dose activity, negative = inhibition, usual class: inhibitors; 7.3% of 220,000 active; active = well fitted inhibition curve with a large enough effect, not every such curve was filed as active; inconclusive = small, poorly fitted or top-dose-only effect, or another doubt; inactive = no such curve, though single readings can be large or run the other way;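 also: potency is read from the fitted curve at half-maximal effect; plate controls were no enzyme wells and a reference inhibitor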
# Target sequence (P00352 whole entry, looked up): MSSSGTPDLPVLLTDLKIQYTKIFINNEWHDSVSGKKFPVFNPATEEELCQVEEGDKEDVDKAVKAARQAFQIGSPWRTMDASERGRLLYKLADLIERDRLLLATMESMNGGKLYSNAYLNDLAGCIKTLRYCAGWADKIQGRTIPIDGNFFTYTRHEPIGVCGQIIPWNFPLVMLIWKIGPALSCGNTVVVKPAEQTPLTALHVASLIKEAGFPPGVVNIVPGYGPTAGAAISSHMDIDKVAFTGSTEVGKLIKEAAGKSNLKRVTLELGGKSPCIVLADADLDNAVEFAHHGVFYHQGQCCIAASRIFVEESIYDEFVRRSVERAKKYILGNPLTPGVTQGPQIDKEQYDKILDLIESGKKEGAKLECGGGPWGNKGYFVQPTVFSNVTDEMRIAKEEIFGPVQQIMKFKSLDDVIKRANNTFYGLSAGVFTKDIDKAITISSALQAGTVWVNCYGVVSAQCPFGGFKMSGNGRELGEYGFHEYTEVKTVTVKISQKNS
# HPGD block: qHTS Assay for Inhibitors of HPGD (15-Hydroxyprostaglandin Dehydrogenase); 15-hydroxyprostaglandin dehydrogenase [NAD(+)] (Homo sapiens), P15428; purified HPGD, NADH fluorescence kinetic, PGE2 substrate; Potency, µM, for the others: at the highest dose activity change, negative = inhibition, actives largely listed as inhibitors; AID 894, 2007; 4.3% of 150,000 active; active = well fitted inhibition curve with a large enough effect, not every such curve was filed as active; inconclusive = small, poorly fitted or top-dose-only effect, or another doubt; inactive = no such curve, though single readings can be large or run the other way; also: potency is read from the fitted curve at half-maximal effect; % is scaled to controls: 0 for no effect and ±100 for the full control effect
# Target sequence (P15428 whole entry, looked up): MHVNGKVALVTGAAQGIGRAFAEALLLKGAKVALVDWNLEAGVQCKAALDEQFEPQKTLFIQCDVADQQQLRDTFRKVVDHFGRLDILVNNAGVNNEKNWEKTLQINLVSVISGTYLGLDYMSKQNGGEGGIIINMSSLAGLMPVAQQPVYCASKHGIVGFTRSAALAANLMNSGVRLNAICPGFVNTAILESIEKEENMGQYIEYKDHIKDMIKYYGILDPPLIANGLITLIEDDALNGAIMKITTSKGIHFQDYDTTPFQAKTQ
#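 20 nM HPGD preincubated 15 min at room temperature with compound in 50 mM Tris-HCl pH 8, 0.01% Tween 20. Started with 1 mM NAD+ and 30 uM prostaglandin E2; NADH fluorescence (360/450 nm) read 5 times over 30-s intervals, last minus first.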
# IMPase Li cell: qHTS Assay for Identifying the Cell-Membrane Permeable IMPase Inhibitors: Potentiation with Lithium. CHO-M1 cells, IP1 TR-FRET (IP-One), carbachol + lithium. Potency, µM (series often up to 59.4 µM), without a hit: at the top dose activity, negative = IMPase inhibition, most hits filed as inhibitors. 0.35% of 210,000 active;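 also: IP1 builds up when IMPase is blocked and the TR-FRET signal falls; potency is read from the fitted curve at half-maximal effect; plate controls were basal vehicle for no effect and high inhibitor control for full effect; nearly all actives have a fitted effect of over 50% in size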
#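 CHO-M1, 2000 cells/well, 16–30 h culture; cpd + low Li+, 30 min 37C; lysis with d2-IP1/Eu-anti-IP1 Ab, 10 min RT; TR-FRET 665/620 ratio and 620 channel; AC50 via Hill.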
# IMPase inh: qHTS Assay for Identifying the Cell-Membrane Permeable IMPase Inhibitors; Inositol monophosphatase 1 (Rattus norvegicus), P97697; CHO-M1 cells, IP1 accumulation, HTRF TR-FRET ratio; 120,000 tested, under 10 active; inhibition (IP1 accumulation), % at 46.1 µM; active = well fitted curve in the direction sought with a large enough effect in the signal ratio, not every such curve was filed as active; inconclusive = small, poorly fitted or top-dose-only effect, or a change in a side signal; inactive = no such curve, though single readings can be large or run the other way; the % refers to the signal ratio;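 also: cells stimulated with carbachol in lithium chloride buffer; plate controls were DMSO basal wells for no effect and reference inhibitor wells for full effect; higher means more IMPase inhibition seen as more IP1 and lower FRET ratio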
#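 Measured: the HTRF emission ratio (665/620 nm) plus the 620 nm donor channel, each fitted to the Hill equation to give AC50. Cells were CHO-M1 given compounds up to 46 uM and a 30 min carbachol stimulation at 37C.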
# The depositor's hits bear a star; ? = inconclusive; . = no result shown; [ ] = another dose, or the depositor's remark. Unless noted, calls follow the shape of the dose curve; as a rule, active = well fitted curve in the direction sought with a large enough effect; inconclusive = small, poorly fitted or top-dose-only effect, or another doubt; inactive = no such curve, though single readings can be large; an effect the other way counts as inactive or inconclusive.
SMILES,HTT cytoprotect,HttQ103 aggreg,ALDH1A1 block,HPGD block,IMPase Li cell,IMPase inh
COc1ccc(/C=C2\NC(=S)N(CC3CCCO3)C2=O)c(OC)c1C (centres undefined),21.4%,21.7%[9.22 µM],0.447µM*,-17.4%,33.1%[38.3 µM],-4.7
COC(=O)c1ccccc1NC(=O)CN1CCC(NC(=O)c2ccccc2C)CC1,-12.6%[10 µM],25.1%,20µM*,-4.2%,4.1%[38.3 µM],9.0
O=C(NCCC1=CCCCC1)C1CCN(S(=O)(=O)c2cccs2)CC1,-53.5%,7.5%,12.6µM*,-1.8%,15.1%[38.3 µM],-3.2
NC(=O)c1cccc2ccccc12,6.0%[10 µM],9.0%[9.22 µM],.,.,.,.
CCCN(Cc1cc2cc(C)ccc2[nH]c1=O)C(=O)c1cccc(OC)c1,-26.5%[0.074 µM],10µM*,?,?,22.2%,2.7
O=[N+]([O-])c1ccccc1CNC(Cc1ccccc1)c1ccccc1 (centres undefined),-2.9%[10 µM],-0.8%,12.6µM*,-13.9%,29.3%[38.3 µM],-5.0
CN1CCN(C(=O)c2cnn3c(C(F)(F)F)cc(-c4ccc5c(c4)OCO5)nc23)CC1,-14.6%,-22.4%,?,25.1µM*,19.1%[38.3 µM],8.0
COc1ccc(CCNC(=O)Cc2ccc([N+](=O)[O-])cc2)cc1OC,-1.9%[10 µM],14.6%[9.22 µM],-0.9%,.,.,.
O=C(CSCc1ccco1)c1ccc(Cl)s1,-0.5%,15.6%,?,20µM*,-5.2%[38.3 µM],14.1
CCOC(=O)c1c(C)oc2c1c(CN1CCN(C(=O)OCC)CC1)c(O)c1ccccc12,.,23.8%,1.58µM*,-15.5%,6.8%,.
COc1cccc([C@@H]2Oc3ccc(Br)cc3C(=O)[C@H]2OC(=O)NCc2ccco2)c1,-72.4%,.,6.0%,-6.4%,-1.1%,.
CCCC(C(=O)O)N1C(=O)/C(=C/c2cccn2C)SC1=S (centres undefined),6.1%[10 µM],?,-2.2%,17.8µM*,29.8%,5.3
COCCCn1c(=N)c(S(=O)(=O)c2ccccc2)cc2c(=O)n3cccc(C)c3nc21,.,.,.,.,.,2.1
O=C(O)c1cc(-n2nnnc2SCc2ccccc2F)ccc1Cl,-8.7%,-5.1%,10µM*,.,14.5%,.
Cc1ccc(CCNC(=O)C23CN(Cc4ccccc4)CC2C(c2cccc([N+](=O)[O-])c2)=NO3)cc1 (centres undefined),-4.5%[10 µM],18.5%,?,-18.1%,-2.1%,10.7
C#CC[N+]1(CC#Cc2ccccc2)CCOCC1,1.7%,-1.0%[9.22 µM],-30.5%,-14.6%,-5.8%[38.3 µM],4.2
CCc1cc2c(=O)n(Cc3ccco3)c(SCC(=O)N3CCCc4ccccc43)nc2s1,-20.4%,8.6%[9.22 µM],4.47µM*,-25.5%,13.0%[38.3 µM],9.1
CC1Cn2c(COc3ccccc3)nnc2S1 (centres undefined),8.4%[10 µM],-12.3%,7.8%,-10.2%,2.9%,-11.4
CCOC(=O)c1sc(N)c(C(N)=O)c1C,-16.8%,-13.5%,?,.,1.9%,.
Cc1cc(C(=O)COc2cccnc2[N+](=O)[O-])c(C)n1-c1ccccc1,-14.1%[10 µM],?,20µM*,-5.2%,5.1%,.
CC(C)NC(=O)c1cc(C(=O)c2cc(Cl)ccc2O)coc1=N,-9.5%,7.94µM*,?,?,20.1%[38.3 µM],4.7
CC(=O)C1=C(C)NC(SCC(N)=O)=C(C#N)C1c1sccc1C (centres undefined),-44.1%,-0.9%,?,?,10.3%[38.3 µM],3.7
O=C(O)CCC(O)=C1S(=O)(=O)OCCOS1(=O)=O,2.8%[10 µM],.,8.2%[13.5 µM],-4.9%,-1.5%,.
Cc1ccc(S(=O)(=O)NC(=O)N(C)C2CCCCC2)cc1,16.9%[10 µM],-3.1%[9.22 µM],2.6%,.,.,.
CCn1ncc(NC(=S)Nc2ccc(OC)c(OC)c2)c1C(N)=O,8.9%[10 µM],6.8%[9.22 µM],?,.,3.5%,.
SMILES,HTT cytoprotect,HttQ103 aggreg,ALDH1A1 block,HPGD block,IMPase Li cell,IMPase inh
CCOC(=O)c1cc(-c2ccc(/C=C3/C(=O)NC(=O)C(C#N)=C3C)o2)ccc1Cl,-14.5%,11.0%,8.91µM*,22.4µM*,-19.9%[38.3 µM],-5.2
CC(=O)c1cccc(NS(=O)(=O)c2cccc(C(=O)O)c2)c1,.,.,-1.5%,-8.9%,.,.
Cc1nn(-c2ccccn2)c2c1-c1nc(N3CCOCC3)ncc1CC2,7.2%,-0.5%,?,?,-8.4%[38.3 µM],2.3
Cc1ccc2nc(C3CCN(CC(=O)Nc4ccc5c(c4)OCCO5)CC3)[nH]c2c1,-22.3%,1.2%,22.4µM*,-5.3%,21.0%[38.3 µM],-7.5
COc1ccc(CNC(=O)C/C(C)=N/NC(=O)Cc2ccc(OC)cc2)cc1,22.8%[10 µM],19.1%,0.2%,2.5%,1.4%,.
Cc1ccc(S(=O)(=O)NNc2nc3ccccc3nc2C(F)(F)F)cc1,-10.4%,-2.8%,7.08µM*,3.16µM*,2.5%[38.3 µM],0.3
C=CCOC(=O)C1=C(C)Nc2nnnn2C1c1cc(OC)ccc1OC (centres undefined),-2.1%,9.0%,4.47µM*,1.8%,25.6%[38.3 µM],5.1
COc1ccc(NC(=S)NC(NC(=O)c2cccc(Cl)c2)C(Cl)(Cl)Cl)c([N+](=O)[O-])c1 (centres undefined),17.6%[10 µM],28.2µM*,17.8µM*,-12.5%,10.7%,15.7
CC1=C(C(N)=O)C(c2ccc(Cl)cc2Cl)n2ncnc2N1 (centres undefined),8.4%[10 µM],2.8%,7.4%,-3.5%,-9.6%[38.3 µM],-7.4
COC(=O)C1(C)C=C(Nc2ccc(OC)cc2)C(=O)N1c1ccc(OC)cc1 (centres undefined),?,.,?,-15.8%,7.1%,.
CCOc1cc(C(=O)Nc2ccc(S(=O)(=O)NC3=NCCCCC3)cc2)cc(OCC)c1OCC,-49.3%,3.0%,2.4%,.,-7.5%,.
Cc1cc(C)nc(N/N=C/C=C/c2ccccc2)n1,.,-22.3%,-13.1%,-16.6%,19.0%,.
COC(=O)c1c(NC(=O)CN2CCCc3ccccc32)sc(C)c1C,20.9%[10 µM],-3.1%,20µM*,-12.1%,2.6%,.
O=c1c2nccnc2[nH]c(=S)n1Cc1ccccc1,9.7%,-13.2%,-4.4%,.,-4.5%,.
Cn1c(=S)c2[nH]c(SCc3cccnc3)nc2n(C)c1=O,2.5%[10 µM],.,?,3.98µM*,-3.2%,.
NC(=O)COC(=O)c1cccnc1Nc1ccccc1F,-35.4%,2.3%,11.2µM*,.,26.6%,.
Cc1cccc(-n2c(SCC(=O)N3CC(=O)Nc4ccccc43)nc3ccccc3c2=O)c1C,0.891µM*,?,-8.0%,-27.2%,11.4%,-5.8
O=c1oc2cc(O)ccc2cc1-c1ccc2c(c1)OCCO2,-236.7%,.,?,?,-15.2%,.
